Sampled rows, rich in hits. Any-hit rate of the full collection: about 12%.
CHX counter – counter-screen hit for Shiga toxin inhibitors, cycloheximide | cell reporter, cycloheximide protein synthesis inhibition counterscreen | actives 12% (n = 300,000) | max response, %; in the data active = max response mostly above about 13%, no sharp cut-off; inactive = mostly below about 14%; note: read at 38.3 µM for the half of the compounds with a filed dose; 0% is about no effect
SARS PLP yeast – blocks SARS-CoV papain-like protease in a yeast assay. S. cerevisiae expressing SARS-CoV PLpro, growth rescue. Potency, µM (doses to about 32.9 µM), for inactives: at the highest dose activity, positive = growth rescue, usual class: activators. actives 0.19% (n = 330,000); note: potency is the fitted concentration of half-maximal effect; 0% is about no effect; nearly all actives have a fitted effect of over 55% in size
NS1 inh – blocks influenza NS1 protein function. Potency, µM (series often up to 46.1 µM), without a hit: at the highest dose activity, positive = more growth. actives 0.4% (n = 270,000). AID 2326; note: potency is the fitted concentration of half-maximal effect; actives are rising curves; nearly all actives have a fitted effect of over 50% in size
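Recovery from NS1-induced slow growth read by OD600 in budding yeast switched to galactose assay medium (pH 6.0, -URA) at 1:100 dilution. Compound 23 nl per well; the matching strain lacking NS1 serves as control.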
Shiga inhibitor – blocks Shiga toxin action in Vero cells. actives 9.2% (n = 290,000). AID 2315. Vero cells, Shiga toxin protein synthesis inhibition reporter. inhibition, % at 38.7 µM; in the data active = inhibition mostly above about 28%, no sharp cut-off; inactive = mostly below about 43%; note: 0% is about no effect
* marks the source's active call; other numbers are inactive results; ? = inconclusive; . = no result shown. Unless noted, calls come from the whole dose curve.

SMILES	CHX counter	SARS PLP yeast	NS1 inh	Shiga inhibitor
O=C(O)c1ccc(COc2ccc(Cl)cc2)o1	24*	-4%	-40%	42
O=C(COC(=O)c1ccc2c(c1)OCO2)Nc1ccccc1	13*	0%	-5%	41*
CCCC/C=C1\CCc2c([nH]c3ccccc23)C1=O	32*	-1%	-4%	57*
COc1cc(NC(=O)c2ccco2)c(C(=O)OCC(=O)c2c[nH]c3ccccc23)cc1OC	0	6%	?	18
CCOC(=O)c1c[nH]n(-c2ccc(C)cc2)c1=O	21*	-1%	.	48*
COc1ccc(-c2csc(NC(=O)C3CC(=O)N(Cc4ccco4)C3)n2)cc1 (stereo not given)	10	-1%	.	13
COc1ccc(C(=O)Nc2ccc(C)c(S(=O)(=O)N3CCCCCC3)c2)cc1	9	-4%	.	28
O=C(CC1C(=O)NCCN1Cc1cccc(Oc2ccccc2)c1)NCCc1cnccn1 (stereo not given)	4	0%	4%	29
Cc1ccccc1-c1nc(-c2ccc(NC(=O)c3ccc4c(c3)OCO4)cc2)no1	38*	-8%	-3%	81*
CCCSc1nnc2c(n1)OC(c1sccc1C)Nc1ccccc1-2 (stereo not given)	41*	.	.	66*
O=c1c2sccc2nc(SCc2cc(=O)n3cc(Cl)ccc3n2)n1Cc1ccccn1	41*	0%	.	82*
COc1cc(/C=C/c2nc3ccccc3c(=O)[nH]2)cc(Cl)c1O	-3	13%	1%	25
CC[n+]1cccc(-c2nc3ccccc3s2)c1	39*	2%	.	57
CN(CC(=O)Nc1ccccc1Cl)CC(=O)N1CCc2ccccc21	.	3%	.	.
O=C(Nc1ncc2c(n1)-c1ccccc1CC2)c1ccccc1	20*	-9%	-35%	63*
Nc1cccc(C#Cc2ccc3c(=O)c4ccccc4oc3c2)c1	.	8%	.	.
CN(C)CCCN(C(=O)c1ccc(C(=O)c2ccccc2)cc1)c1nc2cc3c(cc2s1)OCCO3	-3	2%	-20%	19
Cc1cc(C)c(CSc2nnnn2-c2ccc(C(=O)O)cc2)c(C)c1	-5	-2%	-6%	-7
Brc1cccc(Cn2c(-c3cncs3)nc3ccccc32)c1	12	4%	-5%	32*
C=CCc1cccc(/C=N/NC(=O)CNc2ccccc2)c1O	-1	.	7%	14
CNC(C)C#Cc1ccc2oc3cccc(OC)c3c(=O)c2c1 (stereo not given)	36*	-5%	14%	45*
O=C(CN(C(=O)CCC(=O)Nc1ccccn1)c1ccc2c(c1)OCCO2)NCCc1ccccc1	12*	0%	-1%	29
COc1ccc(NC(C)=O)cc1NC(=O)c1ccc(C#N)cc1	3	2%	.	-17
COc1ccc(C(=O)Cc2ccc(F)cc2)c(OC)c1	64*	17%	-8%	80*
CCC(C)(C)NC(=O)CN(C(=O)CCC(=O)Nc1nccs1)c1ccc2c(c1)OCCO2	51*	1%	23%	57*
SMILES	CHX counter	SARS PLP yeast	NS1 inh	Shiga inhibitor
O=C(OCC(=O)c1c[nH]c2ccccc12)c1ccc(Br)o1	26*	-3%	-10%	111*
Cc1occc1C(=O)NCCc1cccc(Cl)c1	69*	-30%	-118%	130*
CCOC(=O)N1CCN(C(=O)/C(=C\c2ccc(SC)cc2)NC(=O)c2ccccc2)CC1	1	1%	-9%	-2
O=C(C#Cc1ccccc1)Nc1ccc(F)cc1	34*	-8%	-51%	32*
COc1cccc2cc(C(=O)NC3CC4CCC3C4)oc12 (stereo not given)	14*	-16%	-53%	21
CCCCn1c2ccc(F)cc2c2nnc(NN)nc21	-4	-8%	.	-22
COc1cccc(Oc2ncnc(N)c2[N+](=O)[O-])c1	2	-1%	1%	-6
CCc1nonc1NC(=O)c1oc2ccccc2c1C	36*	-1%	-15%	24
COc1ccc(-c2cc(O)cc(O)c2)cc1	33*	-5%	-9%	50*
CCOc1ccc(C(=O)N(CC)CC(=O)Nc2ccc3c(c2)OCCO3)cc1	.	6%	.	.
CN1C(C(=O)NCc2ccc(OC(F)(F)F)cc2)CC2Cn3c(nc4cc5ccccc5cc43)C21 (stereo not given)	-3	-4%	5%	-3
Cc1ccc(C(=O)/C=C/c2ccccc2[N+](=O)[O-])cc1	28*	-2%	-9%	39
Cc1nnc(Nc2ccc3c(c2)OCO3)c2ccccc12	20	2%	6%	114*
Cc1occc1-c1nnc(SCC(=O)c2c(N)n(C3CC3)c(=O)[nH]c2=O)n1C	.	1%	.	.
CCN1CCN(C(=S)Nc2cc(S(=O)(=O)N(CC)CC)ccc2C)CC1	0	-8%	-4%	7
O=C(Cn1c(-c2cscn2)nc2ccccc21)Nc1ccccc1F	1	2%	6%	15
Cc1ccc(CNC(=O)C2CCC(=O)N2C(C)C)cc1 (stereo not given)	-2	1%	2%	-4
COc1ccc(-n2c(C)cc(-c3csc(N)n3)c2C)cc1	0	17%	6%	13
S=C(Nc1ccc2nccnc2c1)N1CCOCC1	37*	0%	-2%	48*
CC(=C/c1ccccc1)/C=N/n1c(-c2ccncc2)n[nH]c1=S	-2	0%	1%	-12
COc1ccc(OC)c(-c2cc(C(=O)N3CCCc4ccccc43)no2)c1	10	-3%	-47%	4
C/C(=N\S(=O)(=O)c1ccc(C)cc1)Nc1cc(C(C)C)c(O)cc1C	-3	-6%	0%	-10
CSc1cccc(NC(=O)Nc2ccccc2)c1	34*	-15%	-88%	95
O=C(Nc1nc2ccc(F)cc2s1)C1CCN(S(=O)(=O)c2cc([N+](=O)[O-])ccc2Cl)CC1	34*	0%	30%	52*
O=C(NC1CC1)c1ccc(COc2ccc(F)cc2)o1	14	-7%	-13%	25
SMILES	CHX counter	SARS PLP yeast	NS1 inh	Shiga inhibitor
CCc1ccc(NC(=O)CSc2nc(N)c(NC(=O)c3ccc(F)c(F)c3)c(=O)[nH]2)cc1	17*	11%	4%	25*
Cc1ccc(NC(=O)CN(C)C(=O)CSc2nnc(C)s2)cc1	.	-3%	.	.
CC1CCCCN1C(=O)CSc1nnc(-c2cccs2)o1 (stereo not given)	48*	0%	0%	67*
O=C(NC1CC1)c1cc2cc(Br)ccc2s1	38*	5%	7%	51*
Cc1ccc(-c2cc(-c3c(C)nn(C)c(=O)c3N)[nH]n2)cc1	26*	-1%	5%	30
O=C(CCN1C(=O)c2ccccc2C1=O)NC1=NCCS1	-1	-1%	-2%	-5
Cc1ccc(S(=O)(=O)/N=C(\c2ccc(F)cc2)n2c(C)nc3ccccc32)cc1	1	3%	6%	36
CC1CCCC2(C1)NC(=S)c1c(sc3c1CCCC3)N2 (stereo not given)	15*	-1%	1%	57

High-throughput results from PubChem BioAssay.
